The text below walks through data of PubChem BioAssay AID1347088 (National Center for Advancing Translational Sciences (NCATS), 2019).

Results filed as inconclusive are left out. Active and inactive are the calls of the source. Calls come from the whole dose curve.

The experiment is described as follows: qHTS for Inhibitors of the Functional Ribonucleoprotein Complex (vRNP) of Lymphocytic Choriomeningitis Arenaviruses (LCMV): Viability assay - Alamar blue signal for LCMV Confirmatory Screen. The conditions noted are these: LCMV vRNP confirmatory screen cells; series mostly up to 53.9 µM; viability change, negative = toxic: at the top concentration. A general note: Quantitative high-throughput screening tests each substance at several concentrations.
As to `CC1OC(=O)[C@@H](C(C)C)NC(=O)C(C(C)C)OC(=O)[C@H](C(C)C)NC(=O)C(C)OC(=O)[C@@H](C(C)C)NC(=O)C(C(C)C)OC(=O)[C@H](C(C)C)NC(=O)C(C)OC(=O)[C@@H](C(C)C)NC(=O)C(C(C)C)OC(=O)[C@H](C(C)C)NC1=O` (some centres undefined), the Potency was 0.611 µM (active).

As for `Fc1ccc(CNc2ncnc3ccc(F)cc23)cc1`, the “viability change, negative = toxic” value was -18.6% (inactive).

Regarding `CC[C@@H](C(=O)O)[C@@H]1O[C@@H]([C@@H](C)[C@H](O)[C@H](C)C(=O)[C@H](CC)[C@H]2O[C@]3(C=C[C@@H](O)[C@]4(CC[C@@](C)([C@H]5CC[C@](O)(CC)[C@H](C)O5)O4)O3)[C@H](C)C[C@@H]2C)[C@@H](C)C[C@@H]1C`, the Potency is 4.44 µM (active).

For `Clc1nccc2c1ccc1ccccc12`, the “viability change, negative = toxic” value was -18.9% (inactive).

As for `CCn1c(-c2nonc2N)nc2cnc(Oc3cccc(NC(=O)c4ccc(OCCN5CCOCC5)cc4)c3)cc21`, the Potency is 24.3 µM (active).

Turning to `COC(=O)c1nc(Cl)c(Cl)nc1N`, the Potency was 6.11 µM (active).

Regarding `CCCCCC[C@H]1C(=O)O[C@H](C)[C@H](NC(=O)c2cccc(NC=O)c2O)C(=O)O[C@@H](C)[C@@H]1OC(=O)CC(C)C`, the “viability change, negative = toxic” value is -22.3% (inactive).

For `COc1ccc2c(c1OC)CN1CCc3cc4c(cc3C1C2)OCO4` (centres undefined), the “viability change, negative = toxic” value was -16.3% (inactive).

As for `CNCCCC1c2ccccc2C=Cc2ccccc21`, the Potency is 27.3 µM (active).

On to `Cc1ccc2c(c1)C1CN(C)CCC1N2` (centres undefined), for which the “viability change, negative = toxic” value was -22.8% [at 19.4 µM] (inactive).

As to `O=c1ccc2ccc(O)c(O)c2o1`, the “viability change, negative = toxic” value was -6.63% (inactive).

Consider `O=C(CCCN1CCN(c2ccc(F)cc2)CC1)NC1c2ccccc2CSc2ccccc21` (centres undefined), for which the “viability change, negative = toxic” value is -20.7% (inactive).

Regarding `Cc1ccccc1-n1c(Cn2nc(-c3cccc(O)c3)c3c(N)ncnc32)nc2cccc(C)c2c1=O`, the “viability change, negative = toxic” value is -36.2% (inactive).

As to `Cc1cnc(NC(=O)C2=C(O)c3ccccc3S(=O)(=O)N2C)s1`, the “viability change, negative = toxic” value was -23.7% (inactive).

On to `COc1cc2c(cc1OC)CC(=O)N(CCCN(C)C[C@H]1Cc3cc(OC)c(OC)cc31)CC2`, for which the “viability change, negative = toxic” value was -11.1% (inactive).

As for `CCCCCN=C(N)N/N=C/c1c[nH]c2ccc(OC)cc12`, the Potency was 9.68 µM (active).

Take `C[C@]12CC[C@@H](O)C[C@H]1CC[C@@H]1[C@H]2CC[C@]2(C)C(=O)CC[C@@H]12`: the “viability change, negative = toxic” value was -2.15% (inactive).

On to `CCCCC/C(C=O)=C\c1ccccc1`, for which the “viability change, negative = toxic” value is -17.8% (inactive).

For `CCOC(=O)OCC/C(SC(=O)OCC)=C(\C)N(C=O)Cc1cnc(C)nc1N`, the “viability change, negative = toxic” value is 0.284% (inactive).

On to `CN1C(C(=O)Nc2ccccn2)=C(O)c2ccccc2S1(=O)=O`, for which the “viability change, negative = toxic” value was 4.12% (inactive).

With `CCC(C)c1nccnc1OC` (centres undefined), the “viability change, negative = toxic” value was -4.73% [at 110 µM] (inactive).

In the case of `COc1ccc(Cc2nccc3cc(OC)c(OC)cc23)cc1OC`, the Potency entry was “inactive”.

For the molecule `CCCCC[C@H](O)/C=C/C=C/C/C=C\CCCC(=O)O`, the viability change, negative = toxic is -17.3% [at 0.666 µM] (inactive).

Regarding `CC(=O)[C@H]1CC[C@H]2[C@@H]3CCC4=CC(=O)CC[C@]4(C)[C@H]3CC[C@]12C`, the “viability change, negative = toxic” value was -24.7% (inactive).
